The whole screen tested about 390,000 compounds, of which about 2,600 (0.67%) were called active. Many of the other results were omitted from the sample, so actives are more common in it than they were. Unmarked numbers belong to inactive results.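 How the source made its calls: active means mean inhibition of replicates at least 50% and at least half of replicates each reaching 50%; inconclusive means half or more replicates reach 50% but mean below 50%; inactive means the rest.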

The target in the assay is Transforming acidic coiled-coil-containing protein 3 (Homo sapiens) (UniProt Q9Y6A5). Nature of the assay: inhibitors of ARNT PAS-B binding to TACC3 – biochemical, AlphaScreen, single concentration, primary screen (AID 623870).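 Further: 0% = complete ARNT plus TACC3 wells and 100% = ARNT alone without TACC3.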 The note with it: AlphaScreen His-ARNT PAS-B/GST-TACC3 binding, luminescence; at 9.99 µM; hits give high values.
For the molecule `COC(=O)[C@H]1[C@H](CO)[C@H]2Cn3c(ccc(-c4cccc(F)c4)c3=O)[C@@H]1N2Cc1ccccc1`, the inhibition was -0.694%.

Regarding `O=C(N/N=C/c1c(O)n(C2CC2)c(=S)[nH]c1=O)c1ccccc1`, the inhibition was 62.7% (active).

As to `COC(=O)[C@@H]1[C@@H](CO)[C@@H]2Cn3c(ccc(C4=CCCCC4)c3=O)[C@H]1N2CC1CC1`, the inhibition is -4.97%.

Take `CC/C(=N\NC(=O)c1ccccc1O)c1c(O)n(Cc2ccccc2)c(=O)[nH]c1=O`: the inhibition was 6.78%.

Turning to `O=C(Cc1ccncc1)N1CCCCN2[C@@H](CO)[C@H](c3ccc(C#CC4(O)CCCC4)cc3)[C@@H]2C1`, the inhibition was -1.41%.

Regarding `O=C1N=c2ccccc2=C/C1=C\c1c(O)[nH]c(=S)[nH]c1=O`, the inhibition is 37% (active).

As to `O=C(O)[C@@H]1[C@@H](CO)[C@@H]2Cn3c(ccc(-c4ccccc4F)c3=O)[C@H]1N2C(=O)c1cccnc1`, the inhibition was 8.55%.

For `O=C(N/N=C/c1c(O)n(C2CC2)c(=S)[nH]c1=O)c1ccccc1Cl`, the inhibition was 68.5% (active).

As for `Cc1cccc(-n2c(O)c(/C=N/N3CCOCC3)c(=O)[nH]c2=S)c1`, the inhibition is -0.608%.

For the molecule `O=C(Cc1ccccc1)N1CCCCN2[C@H](C1)[C@H](c1ccc(C#CC3(O)CCCC3)cc1)[C@@H]2CO`, the inhibition was -2.57%.

With `CC(C)c1ccc(-n2c(O)c(/C=N/N3CCOCC3)c(=O)[nH]c2=S)cc1`, the inhibition was 6.63%.

Turning to `CCC(C)n1c(O)c(/C=N/Nc2nc3c(c(=O)n(C)c(=O)n3C)n2C)c(=O)[nH]c1=S` (stereo not given), the inhibition was 65.4% (active).

`CCCCC(=O)N/N=C/c1c(O)n(-c2ccccc2)c(=O)[nH]c1=O`: the inhibition is 65.6% (active).

With `O=C(N/N=C/c1c(O)n(Cc2ccccc2)c(=O)[nH]c1=O)c1ccccc1`, the inhibition was 70.1% (active).

In the case of `O=c1[nH]c(=O)n(CCc2ccccc2)c(O)c1/C=N/N1CCOCC1`, the inhibition was 0.078%.

On to `C/C=C/c1ccc([C@H]2[C@H](CO)N3CCCCN(C(=O)Cc4ccncc4)C[C@@H]23)cc1`, for which the inhibition was 1.93%.

As to `O=c1[nH]c(=O)n(-c2ccc(F)cc2)c(O)c1C=NCCN1CCCCC1`, the inhibition is -1.3%.

In the case of `COc1ccccc1N=Nc1c(O)[nH]c(=S)[nH]c1=O`, the inhibition was -1.81%.

As for `COc1ccccc1-n1c(O)c(C=NC2CC2)c(=O)[nH]c1=O`, the inhibition was 4.19%.

Turning to `O=c1[nH]c(=S)n(C2CC2)c(O)c1/C=N/N1CCOCC1`, the inhibition was -0.873%.

On to `COc1ccc(-c2ccc([C@H]3[C@H](CO)N4CCCCN(C(=O)Cc5ccncc5)C[C@@H]34)cc2)cc1`, for which the inhibition was -8.67%.

Turning to `C[C@@H]1CN([C@H](C)CO)C(=O)CCCn2cc(nn2)CO[C@@H]1CN(C)C(=O)Oc1cccc2ccccc12`, the inhibition was -8.62%.

For `Cc1ccc2c(c1)=C/C(=C\c1c(O)[nH]c(=O)[nH]c1=O)C(=O)N=2`, the inhibition was 13.7%.

Consider `CCOC(=O)[C@@H]1[C@@H]2NC(=O)N[C@@]1(C)Oc1ccccc12`, for which the inhibition is 1.64%.

For `O=C(Cc1ccccn1)N1CCCCN2[C@H](C1)[C@H](c1ccc(-c3ccccc3F)cc1)[C@@H]2CO`, the inhibition was 10.9%.

`COc1cccc(-c2ccc3n(c2=O)C[C@@H]2[C@@H](CO)[C@H](C(=O)O)[C@H]3N2C(=O)c2cnccn2)c1`: the inhibition is -0.13%.

For `OC[C@@H]1[C@H]2c3ccccc3NC[C@H]2N1Cc1cccnc1`, the inhibition was 5.28%.

With `CCc1nnc(NS(=O)(=O)c2ccc(N=Cc3c(O)n(-c4ccccc4)c(=O)[nH]c3=O)cc2)s1`, the inhibition is -4.6%.

For `COc1ccc(C#Cc2ccc([C@H]3[C@H](CO)N4CCCCN(C(=O)Cc5ccccc5)C[C@@H]34)cc2)cc1`, the inhibition is -4.42%.

For `O=C(Cc1ccccc1)N1CCCCN2[C@H](CO)[C@H](c3ccc(C#Cc4ccccc4)cc3)[C@H]2C1`, the inhibition was 3.71%.

The record behind these values is PubChem BioAssay AID623870 (Broad Institute, 2012).
